# Screens as filed in PubChem BioAssay.
# This excerpt belongs to a sample that is enriched for hits.
# Pf Dd2 growth: qHTS Primary assay for Inhibitors of Plasmodium falciparum Dd2 growth in vitro | P. falciparum Dd2 growth, SYBR Green, 72 h | Potency, µM (doses to about 28.9 µM), for inactives: at the top dose activity, negative = inhibition, hits mostly inhibitors | 120,000 compounds, 4.3% hits | AID 1347417, 2020; active = well fitted inhibition curve with a large enough effect;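 also: plate controls were DMSO vehicle for no effect and reference drug for full effect; nearly all actives have a fitted effect of over 65% in size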
#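 Infected erythrocytes (Dd2, 0.3% parasitemia, 2.5% hematocrit final) are added to compound in RPMI-1640/Albumax II medium, grown 72 h at 37C in low oxygen, then lysed with saponin/Triton-X containing SYBR Green and read by fluorescence.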
# Numbers without * were called inactive; i = inactive; [ ] = dose if it differs, or a comment. Potency is read from the fitted curve at half-maximal effect.
SMILES,Pf Dd2 growth
Oc1ccc(CCC2CCCCN2Cc2nc(Cc3cccc(F)c3)no2)cc1 (configuration not stated),5µM*
CN1C[C@H](NC2CCOCC2)CCC[C@@H](C(=O)NC2CC2)CC1=O,-14%[44.1 µM]
CCc1nccc(CN2CCC(c3nn(C)c(=O)n3CC)CC2)n1,8%
COc1ccc2cc(C(=O)N3CCC4(CC3)CC(c3nc(C)no3)N(C)C4)[nH]c2c1 (configuration not stated),i
COc1ccc(NC(=O)[C@@H]2C[C@H](c3ccc(F)cc3)N(Cc3csc(C)n3)C2)cn1,-21%[44.1 µM]
Cc1ccc(C(=O)N2CCN(C3CCN(CCc4ccccc4)C3=O)CC2)cc1F (configuration not stated),10µM*
O=C(NCCCN1CCCC1=O)C1Cn2cccc2C(=O)N1Cc1cccnc1 (configuration not stated),4%
COCCOc1ccc2c(n1)CCN(C(=O)Cc1cccc(F)c1)C2,3%
COCCNC(=O)[C@@H]1C[C@@H](O)CN1C1CCN(C(=O)CN2CCCCCC2)CC1,-8%
COc1cccc(C(=O)c2cn(CC(=O)NCCc3ccccc3)c3nc(C)ccc3c2=O)c1,i
Cc1ccc(-c2nnc(C3CN(C(=O)c4n[nH]c5ccccc45)CC34CCOCC4)o2)cc1 (configuration not stated),8.9µM*
Cc1ccc(-n2nnnc2CNC(=O)c2ccccc2S(C)(=O)=O)cc1C,i
COc1ccc(CN2CCN3C(=O)N(Cc4ccc(OC)cc4)C[C@H]3C2)cc1,-6%[44.1 µM]
O=C(OCc1ccccc1)N1CCC2(CC1)C(=O)NN=C2c1cccnc1,i
Cc1ccc(-c2noc([C@@H]3CCCN3C(=O)Cc3ccccc3)n2)cc1,i
COc1ccc(C(=O)N2CCC(N3CC4CC(C3)[C@H]3CCCC(=O)N3C4)CC2)c(OC)n1 (some centres not stated),-10%
CSc1ccc(CNc2ncncc2-c2nc(-c3ccccc3)no2)cc1,i
COCCNC(=O)c1ccc(OC2CCN(Cc3ccc(C)s3)CC2)c(Cl)c1,6.3µM*
O=C(Nc1ccc([C@@H](O)[C@H]2COCC(=O)N2Cc2ccccn2)cc1)c1cnccn1,16%[44.1 µM]
CNC(=O)C1CCc2ncc(-c3ccsc3)n2C1 (configuration not stated),3%
COc1ccc(N(Cc2cccs2)C(=O)c2ccco2)cc1,10µM*
COC(=O)c1ccc2c(c1)N(Cc1ccc(F)cc1)C(=O)c1ccccc1S2,5%
O=C(NCC1Cn2cccc2C(=O)N1Cc1ccccc1)c1ccncc1 (configuration not stated),-7%
Cc1noc(C)c1S(=O)(=O)N1CCOCCNC(=O)[C@@H]2CCC[C@@H]21,-13%
CCn1cc2c3c(cccc31)CN(C(=O)c1ccc(OC)c(F)c1)CC2,-4%
SMILES,Pf Dd2 growth
COc1ccc(OC)c(CNC(=O)c2c(C)oc3ncn(CC(C)C)c(=O)c23)c1,10µM*
CN1CCCCCCN(Cc2ccc3[nH]ccc3c2)[C@H]2CCC[C@H]2C1=O,2µM*
CC(C)C(=O)N1CCN(c2nc3c(s2)CC(C(=O)Nc2ccc(Cl)cc2)CC3)CC1 (configuration not stated),i
COc1ccc(Nc2c3c(nc4ccc(NC(=O)/C=C/c5cccc(OC)c5OC)cc24)CCCC3)cc1OC,4µM*
CN1C(=O)C(c2ccccc2)CC12CCN(C(=O)C1(C(N)=O)CC1)CC2 (configuration not stated),-6%
COc1ccc(OC)c(NC(=O)c2sc3nc4c(cc3c2N)CCCCCC4)c1,12%
Cc1ccccc1NC(=O)c1ccc2c(c1)c(C)c(C)n2Cc1ccccc1,-3%
O=C(c1ccc2cc[nH]c2c1)N1CCCC(Cc2noc(-c3ccccn3)n2)C1 (configuration not stated),i
CCCNC(=O)c1ccc2nc(CCc3ccccc3)oc2c1,4%
CC1=C[C@@H](CNC(=O)c2cnccn2)[C@H](C(C)C)C[C@H]1Cc1nc2ccccc2n1C,8.9µM*
Cc1ccc(CN2CCc3oc(C)c(C(=O)N4CCSCC4)c3C2)cc1,10µM*
CN(C)C(=O)N1CCn2nc(CNC(=O)c3cc4ccccc4n3C)cc2C1,-5%
Oc1ccccc1CN(CCN1CCCCC1)CC1CCCN(C2CCCC2)C1 (configuration not stated),i
O=C(Nc1cccc(Cl)c1)[C@@H]1COCC(=O)N1Cc1ccccc1,i
c1cncc(CN2CC[C@H](c3nc4ccccc4[nH]3)C2)c1,-21%[44.1 µM]
Cc1cccc(S(=O)(=O)N2C[C@@H](F)C[C@H]2C(=O)N2CCc3ccccc3C2)c1,13%
COc1cccc(-c2noc(-c3ccc(N4CCCC(CO)C4)nc3)n2)c1OC (configuration not stated),i
O=C(NCC(F)F)C1CN(c2cccc(Cl)c2)C(=O)N1 (configuration not stated),8%[44.1 µM]
Cc1nn(-c2ccc(C(C)C)cc2)c(C)c1[C@@H]1C=C[C@@H](NC(=O)COCC(=O)O)C1,i
O=C(c1ccco1)N1CCN(c2ncncc2-c2nc(-c3ccccc3)no2)CC1,4µM*
Cc1nc(CN2Cc3nc(-c4ccccc4)ccc3OCC2=O)cs1,-16%[44.1 µM]
C[C@@H]1CN(Cc2nc(C(N)=O)no2)CC[C@@]1(O)C1CCOCC1,-5%
Cn1ncc(N2CCC(C(=O)NCC3CC3)C2)cc1=O (configuration not stated),i
CCCC(=O)N1CCC(O)(c2ccccc2)[C@H](N2CCCC2)C1 (some centres not stated),i[5.79 µM]
Cc1ccc(NC(=O)N2CCC(CCNC(=O)Cc3cccc(F)c3)CC2)cc1,i
SMILES,Pf Dd2 growth
Cc1cccc(-c2cn[nH]c2C2CCN(C(=O)c3ccc(C)[nH]c3=O)CC2)c1,-6%
CC(=O)c1cc(CN(CCc2ccccc2)CC2CCCN(C)C2)cs1 (configuration not stated),13µM*
Cc1ccc(C(=O)N2CCn3c(nnc3-c3ccccc3)C2)cc1,i
CCCc1nc(C)c(CNC2CCN(C(=O)c3ccccc3)CC2)s1,-10%
COC[C@@H]1CN(Cc2cc(F)c(F)c(F)c2)C[C@H]1C(N)=O,-17%
CNC(=O)c1cc(-c2ccc(CO)cc2)cc2c1OCCN2Cc1cccnc1,-1%[44.1 µM]
COc1cccc(CNC(=O)[C@@H]2C[C@@H](O)CN2C2CCN(C(=O)COc3ccccc3)CC2)c1,i
CC(=O)NC1(C)CCN(Cc2cnc(-c3cccc(F)c3)s2)CC1,i
COCCCNC(=O)c1c(C)oc2c1CN(Cc1ccc(F)cc1)CC2,-23%
O=C(c1ccsc1)N1CCC(Cc2nc(C3CCOCC3)no2)CC1,63%
CCC(Sc1nc2cc(OC)c(OC)cc2c2nc(-c3ccccc3)nn12)C(=O)Nc1cccc(C)c1 (configuration not stated),-3%
O=C(NC1C[C@H]2CC[C@@H](C1)N2C(=O)c1ccoc1)c1ccncc1 (some centres not stated),5%
COCc1nnc2n1CCC(NC(=O)CCc1ccc(OC)cc1)CC2 (configuration not stated),17%
Cc1ccc(NC(=O)N[C@@H]2C=C(C(=O)N[C@@H](Cc3ccc(O)cc3)C(N)=O)C[C@@H](O)[C@@H]2O)cc1,-21%
COc1ccc(-c2cc(N3CCC(NC(=O)c4ccc(Cl)cc4)CC3)n[nH]2)cc1,i
COc1ccc(CNC(=O)c2cc3cc4ccc(C)cc4nc3o2)cc1,i
CCC(=O)C1=C(c2cccc([N+](=O)[O-])c2)N(C(=O)CC)n2c(nnc2C2CCCCC2)S1,1.4µM*
CC(=O)N(C1CC1)C1CCOC2(CCN(C(=O)c3cn[nH]c3-c3ccccc3)CC2)C1 (configuration not stated),5%
O=[S+]([O-])(c1cccs1)N1CCCC2(CC(c3ccccn3)=NO2)C1 (configuration not stated),1%
COCCN1CCC(N2CCN(S(=O)(=O)Cc3ccc(F)cc3Cl)CC2)C1=O (configuration not stated),2%
